Six1-Eya2 inh: qHTS Assay for Inhibitors of the Six1/Eya2 Interaction; Homeobox protein SIX1 (Homo sapiens) + Protein phosphatase EYA2 (Homo sapiens), …; AlphaScreen GST-Six1/His-Eya2 binding, biochemical; stronger effect = lower value; activity change, % (test concentration not listed); 360,000 compounds, 0.56% hits; AID 651725, 2012; in the data active means activity change below about -65%; inconclusive means mostly about -30% to -63%
Target sequence (O00167 whole entry, looked up): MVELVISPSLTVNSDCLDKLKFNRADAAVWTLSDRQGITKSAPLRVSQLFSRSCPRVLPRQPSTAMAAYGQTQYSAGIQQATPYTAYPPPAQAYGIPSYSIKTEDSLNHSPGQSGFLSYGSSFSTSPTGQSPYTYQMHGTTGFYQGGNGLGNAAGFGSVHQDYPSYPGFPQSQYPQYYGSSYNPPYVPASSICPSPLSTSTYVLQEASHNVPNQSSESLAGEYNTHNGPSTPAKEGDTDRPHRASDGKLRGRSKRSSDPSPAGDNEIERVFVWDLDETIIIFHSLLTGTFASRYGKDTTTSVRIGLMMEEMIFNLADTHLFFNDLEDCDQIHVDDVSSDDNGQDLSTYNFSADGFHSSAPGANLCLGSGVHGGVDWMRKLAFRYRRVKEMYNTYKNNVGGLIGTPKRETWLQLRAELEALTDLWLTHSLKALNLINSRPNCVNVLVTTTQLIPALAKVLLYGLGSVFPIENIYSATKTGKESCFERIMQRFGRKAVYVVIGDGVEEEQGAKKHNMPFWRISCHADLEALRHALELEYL
Target sequence (Q15475 whole entry, looked up): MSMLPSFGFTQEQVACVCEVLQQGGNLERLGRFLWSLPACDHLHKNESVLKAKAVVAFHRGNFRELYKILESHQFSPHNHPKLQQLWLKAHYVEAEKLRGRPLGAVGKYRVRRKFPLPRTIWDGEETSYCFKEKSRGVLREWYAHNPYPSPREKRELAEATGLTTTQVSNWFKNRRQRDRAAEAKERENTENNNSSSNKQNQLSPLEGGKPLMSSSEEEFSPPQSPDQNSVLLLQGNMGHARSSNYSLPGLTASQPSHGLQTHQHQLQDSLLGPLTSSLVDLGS
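Homogeneous AlphaScreen proximity assay pairing GST-Six1 with His-tagged Eya2 (added as 5X mix: 250 nM and 500 nM) in 50 mM Tris pH 8.0, 300 mM NaCl, 1 mM TCEP. Glutathione donor and nickel acceptor beads; 1 h, 37 °C, dark.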
IL1B secr inh: qHTS for Inhibitors of Inflammasome Signaling: IL-1-beta AlphaLISA Primary Screen; THP-1 LPS/ATP IL-1B secretion, AlphaLISA, 16 h; stronger effect = lower value; activity change, % at 57.5 µM; 360,000 compounds, 4.7% hits; AID 743279, 2014; in the data active means activity change below about -50%; inconclusive means mostly about -30% to -49%
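THP-1 cells pretreated 1 hr with compounds (up to 57.5 uM final), then stimulated with LPS (250 ng/mL final) plus ATP (1.25 mM final); secreted IL-1B measured by AlphaLISA after 16 hr, decreased signal indicating inhibition.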
CtBP-E1A inh: qHTS Assay for Inhibitors of the CtBP/E1A Interaction | 340,000 compounds, 0.49% hits | AlphaScreen GST-E1A/His-CtBP binding, 1536-well; stronger effect = lower value | activity change, % (no concentration beside the values) | CtBP / adenovirus E1A interaction (AlphaScreen); in the data active means activity change below about -65%; inconclusive means mostly about -30% to -63%
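Homogeneous bead-based format: GST-tagged E1A captured on glutathione donor beads, His-tagged CtBP on nickel acceptor beads; compounds precede bead addition by 2 h at 37 °C.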
TDP1 cell noCPT: qHTS for Inhibitors of human tyrosyl-DNA phosphodiesterase 1 (TDP1): qHTS in cells in absence of CPT; DT40 Tdp1-/- hTDP1 cells, no CPT, ATP luminescence, 48 h; Potency, µM (highest dose often 46.2 µM), for the others: at the highest dose activity change, negative = growth inhibition, hits mostly inhibitors; 420,000 compounds, 15% hits; AID 686978, 2013; further: potency means the concentration at half of the fitted maximal effect; nearly all actives have a fitted effect of over 55% in size
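Stably hTDP1-transfected Tdp1-null chicken DT40 cells were treated with library compounds minus camptothecin and grown for at least 48 hr at 37 °C, after which cellular ATP was quantified by luminescence.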
TDP1 cell CPT: qHTS for Inhibitors of human tyrosyl-DNA phosphodiesterase 1 (TDP1): qHTS in cells in presence of CPT; 420,000 compounds, 12% hits; Potency, µM (highest dose often 46.2 µM), without a hit: at the top dose activity change, negative = growth inhibition, actives largely listed as inhibitors; chicken DT40 Tdp1-/-;hTDP1 cells + 20 nM CPT, ATP luminescence, 48 h; further: potency means the concentration at half of the fitted maximal effect; nearly all actives have a fitted effect of over 55% in size
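Cell growth measured by CellTiter-Glo luminescence after a minimum 48 h, 37 C compound exposure with 20 nM CPT in Tdp1-knockout DT40 cells stably expressing hTDP1, seeded 400/well; qHTS titration format.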
TDP1 inh: qHTS Assay for Inhibitors of Tyrosyl-DNA Phosphodiesterase (TDP1) | recombinant TDP1, AlphaScreen DNA substrate cleavage | Potency, µM (top dose mostly 130 µM), without a hit: top-dose activity change, negative = inhibition, usual class: inhibitors | 350,000 compounds, 0.28% hits; further: potency means the concentration at half of the fitted maximal effect; nearly all actives have a fitted effect of over 40% in size
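Recombinant human Tdp1 (E. coli-expressed, 1 nM final) preincubated with compounds 15 min at room temperature, then 5'-biotin/3'-phosphotyrosine-FITC DNA substrate (15 nM final) added for 5 min. AlphaScreen beads (10 ug/ml final) added 10 min; cleavage lowers signal.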
* = called active by the depositor; i = inactive; u = inconclusive; x = no result given; [ ] = another dose, or the depositor's remark. Most compounds without a hit are left out; they make up all but 18% or so of the library. Unless noted, the call rests on the fitted dose curve; in most records, active means well fitted curve in the direction sought with a large enough effect; inconclusive means small, poorly fitted or top-dose-only effect, or another doubt; inactive means no such curve, though single readings can be large; an effect the other way counts as inactive or inconclusive. On the % scale 0 is the no-effect control and ±100 the full control effect.

SMILES	Six1-Eya2 inh	IL1B secr inh	CtBP-E1A inh	TDP1 cell noCPT	TDP1 cell CPT	TDP1 inh
O=C(O)CC(NC(=O)Cc1ccc(Cl)cc1)c1ccco1 (stereo unspecified)	-10	-15	0	28%	5%	-6%
CC(C)[C@@H](C(=O)NCc1ccco1)N1C(=O)N2CCc3c([nH]c4ccccc34)[C@@]2(C)C1=O	-8	6	-5	u	u	x
Cc1cccc(-n2ncc3c2CCCC3NC(=O)C2CCOCC2)c1C (stereo unspecified)	1	i	2	15µM*	u	2%
O=S1(=O)c2ccc(Br)cc2N2CC[C@H](C2)N1Cc1ccc(Cl)cc1	-1	62	-19	1.6µM*	1.3µM*	x
Cc1ccc(C23CC4CC(CC(C(=O)NC(C)C(=O)O)(C4)C2)C3)cc1 (stereo unspecified)	10	6	5	-19%	-1%	x
Cc1ccc(NC(=O)c2ccc(-c3cc(Cl)ccc3Cl)o2)c(C)c1	-28	-17	-6	u	21µM*	x
COc1ccc(C(Nc2cc(C)ccn2)c2ccc3ccc(C)nc3c2O)cc1 (stereo unspecified)	-12	5	-8	u	u	x
Cc1c(C(=O)/C=C/c2ccccc2F)c2cc(O)ccc2n1C	5	-11	4	u	-17%	x
OC(c1ccc2c(c1)OCO2)c1ncc(-c2cccc(C(F)(F)F)c2)[nH]1 (stereo unspecified)	-8	u	-28	8.2µM*	-35%	x
CCC[C@@H](CN1CCC[C@H]1CN1C(N)=NC[C@@H]1Cc1ccccc1)N1C[C@@H](Cc2ccccc2)N(CCCC2CCCC2)C1=N	5	-83*	-10	u	u	1%
Cc1ccccc1OCC(=O)NC(=S)Nc1cccc2cc(O)ccc12	-10	-12	-8	-2%	u	2%
Cc1nc2cc(NS(=O)(=O)c3cccc4cccnc34)ccc2s1	1	-14	13	9.2µM*	16µM*	x
COc1ccc(-c2nn(-c3ccc(C)cc3)c3c2cnc2ccc(C)cc23)cc1OC	x	x	x	0%	2%	-2%
COc1ccc(N2CCN(Cc3nc4scc(-c5ccccc5)c4c(=O)[nH]3)CC2)cc1	-20	18	u	8%	u	7%
Clc1ccc(-c2cn3ccccc3n2)cc1	-1	96	0	-21%	-11%	x
CCOc1ccc(NC2c3ccccc3C(=O)N2Cc2ccc3c(c2)OCO3)cc1 (stereo unspecified)	-8	-27	u	16µM*	u	10%
COc1ccccc1CNC(=O)C1CCN(S(=O)(=O)N2CCCCC2)CC1	2	0	9	-14%	-2%	0%
O=[N+]([O-])c1cccnc1N1CCC(c2cc(-c3ccc(Cl)cc3Cl)n[nH]2)CC1	-29	0	u	21µM*	18µM*	11%
Cn1c(-c2ccccc2)cnc1N	u	u	u	-18%	-27%	6%
O=C(NC1CCCCC1)C(C1CC1)N1CCc2ccccc2C1 (stereo unspecified)	6	5	6	-8%	-1%	x
COc1ccc(C(=O)c2ccccc2)cc1	17	16	9	-11%	16%	-2%
C=CCC[C@@H](Cc1ccc(F)cc1)C(=O)OC[C@@H](NC(=O)[C@@H](CC=C)CC(=O)N[C@@H](CO)Cc1ccccc1)C(C)(C)C	-4	u	-1	u	23µM*	1%
CCCCNS(=O)(=O)c1ccc2nc(SCC(=O)Nc3sccc3C#N)[nH]c2c1	u	8	u	u	23µM*	6%
